Assay outcomes (PubChem)
Tau FP inhib = qHTS for Inhibitors of Tau Fibril Formation, Fluorescence Polarization; K18 P301L tau heparin fibrillization, Alexa594 FP, 6 h; Potency, µM (series often up to 57.7 µM), for the others: at the top dose activity, negative = inhibition, usual class: inhibitors; 0.39% of 280,000 active; Microtubule-associated protein tau (Homo sapiens), P10636; also: potency is read from the fitted curve at half-maximal effect; nearly all actives have a fitted effect of over 55% in size
Target sequence (P10636 561-689 P618L limits assumed): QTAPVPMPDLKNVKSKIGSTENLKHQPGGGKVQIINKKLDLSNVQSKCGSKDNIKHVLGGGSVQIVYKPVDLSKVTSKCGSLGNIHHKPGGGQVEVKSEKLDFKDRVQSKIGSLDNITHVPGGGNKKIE
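Recombinant K18 P301L […], labeled with Alexa 594 at 0.24 uM over 15 uM unlabeled; heparin inducer 20 uM final; 37 C, 6 hr; FP endpoint.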
Tau fluor cs = Counterscreen qHTS for Inhibitors of Tau Fibril Formation, Fluorescence Polarization. 0.93% of 280,000 active. Potency, µM (top dose mostly 57.7 µM), inactives show at the top dose activity change, negative = decrease. tau K18 P301L Alexa594 fluorescence, heparin fibrillization; also: potency is read from the fitted curve at half-maximal effect; nearly all actives have a fitted effect of over 55% in size
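Human K18 P301L tau (15 uM unlabeled plus 0.24 uM Alexa 594-labeled, final) in 100 mM sodium acetate pH 7 was mixed with compound and 20 uM heparin and incubated 6 hr at 37 C.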
FBPA coupling cs = qHTS Assay for Inhibitors of Fructose-1,6-bisphosphate Aldolase from Giardia Lamblia: Coupling assay counterscreen; coupling enzyme system counterscreen, AmpLite Red fluorescence; activity change, negative = inhibition, % at 58.2 µM, hits read low; 0.67% of 290,000 active; AID 2472, 2010; in the data active = activity change below about -30%
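Coupling enzymes only (glyceraldehyde-3-phosphate) + compound, at 57.5 uM final, 10 min RT; add substrate/coupling/AmpLite Red mix, 20 min RT; fluorescence ex 525/em 598 nm. Actives flag coupling-system interference.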
Sfp PPTase inh = qHTS Assay for Inhibitors of Bacillus subtilis Sfp phosphopantetheinyl transferase (PPTase) | 4'-phosphopantetheinyl transferase ffp (Bacillus subtilis), Q9F4F7 | Biochemical Sfp PPTase activity, qHTS | Potency, µM, inactives show largest response in the series, negative = inhibition, usual class: inhibitors | 3.5% of 310,000 active | AID 1490, 2009;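 also: the enzyme is Sfp with the accession as filed and its product quenches rhodamine fluorescence; potency is read from the fitted curve at half-maximal effect; 0% = enzyme reaction without inhibitor and -100% = no enzyme wells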
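Fluorescence-quenching assay: 15 nM Sfp-PPTase preincubated 15 min at room temperature with compound, then 5 uM rhodamine-CoA and 12.5 uM BHQ-2-labelled YbbR peptide added. Fluorescence (ex 525/em 598 nm) read at start and after 30 min; difference gives rate.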
Tau ThT inhib = qHTS for Inhibitors of Tau Fibril Formation, Thioflavin T Binding | Microtubule-associated protein tau (Homo sapiens), P10636 | recombinant tau K18 P301L, heparin-induced fibrillization, ThT fluorescence | Potency, µM (highest dose often 57.4 µM), inactives show at the highest dose activity, negative = inhibition, usual class: inhibitors | 2.1% of 270,000 active | AID 1460, 2008; also: potency is read from the fitted curve at half-maximal effect; nearly all actives have a fitted effect of over 55% in size
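Using a mix of unlabeled (15 uM) and Alexa 594-labeled (0.24 uM) tau K18 P301L, heparin-triggered fibrillization over 6 hr at 37 C was scored by ThT fluorescence.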
An asterisk follows results filed as active; [ ] = remark or other dose. This is a sample that favours compounds with a hit; in the whole collection about 5.2% have one here. Unless noted, calls follow the shape of the dose curve; as a rule, active = well fitted curve in the direction sought with a large enough effect; inconclusive = small, poorly fitted or top-dose-only effect, or another doubt; inactive = no such curve, though single readings can be large; an effect the other way counts as inactive or inconclusive. Unless noted, % is scaled to controls: 0 for no effect and ±100 for the full control effect.

CN1C=CC2=C(C#N)C(N)C(C#N)(C#N)[C@H](c3ccccc3)[C@H]2C1 (stereo partly drawn) was read as Tau FP inhib inconclusive, Tau fluor cs -18%, FBPA coupling cs -30*, Sfp PPTase inh 0% and Tau ThT inhib inconclusive.
`S=c1[nH]cc(-c2ccccc2)[nH]1` gave Tau FP inhib 1%, Tau fluor cs 1%, FBPA coupling cs 5, Sfp PPTase inh -2% and Tau ThT inhib -2%.
Screening CCN(CC)CCCNC1=C(Cl)C(=O)c2ccccc2C1=O returned Tau FP inhib -8%, Tau fluor cs -25%, FBPA coupling cs -13, Sfp PPTase inh -3% and Tau ThT inhib inconclusive.
Screening CC(C)(C)NC[C@H](O)COc1cccc2c1C[C@@H](O)[C@@H](O)C2 returned FBPA coupling cs 1 and Sfp PPTase inh 19%.
`CCN1CCN(CCOCCOc2ccccc2)CC1` gave FBPA coupling cs -2 and Sfp PPTase inh 50µM*.
Screening Cc1cccnc1NC(=S)NC(=O)c1cccs1 returned Tau FP inhib -4%, Tau fluor cs -12%, FBPA coupling cs 1, Sfp PPTase inh 79µM* and Tau ThT inhib -13%.
Screening Cc1ccc(NC(=O)c2ccc(-c3nn(C)c(=O)c4ccccc34)cc2)cc1 returned Tau FP inhib -8%, Tau fluor cs -29%, FBPA coupling cs -1, Sfp PPTase inh 79µM* and Tau ThT inhib -7%.
`O=C(N/N=C/c1c[nH]c2ccc(Br)cc12)c1ccn(Cc2ccc(Cl)cc2)n1` gave Tau FP inhib 10%, Tau fluor cs 11µM*[quencher], FBPA coupling cs -1, Sfp PPTase inh 5% and Tau ThT inhib inconclusive.
For CC(C)n1c(=O)[nH][nH]c1=S the results were Tau FP inhib inconclusive, Tau fluor cs -26%, FBPA coupling cs 2, Sfp PPTase inh 8.9µM* and Tau ThT inhib 28µM*.
Screening CC(=O)N1CCn2c3c(c(=O)c4cc(C)ccc42)CCC31 (stereo not drawn) returned Tau FP inhib inconclusive, Tau fluor cs inconclusive, FBPA coupling cs -42*, Sfp PPTase inh -20% and Tau ThT inhib 25µM*.
`O=C(Nc1nc2n(n1)C(c1ccccc1)C=C(c1ccc(Cl)cc1)N2)c1ccco1` (stereo not drawn) gave Tau FP inhib -5%, Tau fluor cs -17% and Tau ThT inhib inconclusive.
Screening CC(C)COC(=O)c1cccc2c1-c1ccccc1/C2=N\O returned Tau FP inhib 28µM*, Tau fluor cs -29%, FBPA coupling cs 1, Sfp PPTase inh -7% and Tau ThT inhib -5%.
Cc1c(Cl)c(C(F)F)nn1CC(=O)NC1C(=O)N2C(C(=O)O)=C(CSc3nnnn3C)CSC12 (stereo not drawn) was read as Tau FP inhib inconclusive, Tau fluor cs -4%, FBPA coupling cs -1, Sfp PPTase inh inconclusive and Tau ThT inhib inconclusive.
For CCN(CC)c1ccc(C=Nc2ccc(C)cc2C)c(O)c1 the results were Tau FP inhib 4%, Tau fluor cs -15%, FBPA coupling cs -9, Sfp PPTase inh -19% and Tau ThT inhib inconclusive.
For CCCC(C)C(=O)Nc1nc(C)c(-c2csc(Nc3cc(OC)ccc3OC)n2)s1 (stereo not drawn) the results were Tau FP inhib inconclusive, Tau fluor cs 8.9µM*[quencher], FBPA coupling cs 0, Sfp PPTase inh 16% and Tau ThT inhib inconclusive.
Screening COc1ccc(/C=N/Nc2cc(N(C)C)nc(N(C)C)n2)cc1 returned Tau FP inhib 9%, Tau fluor cs inconclusive, FBPA coupling cs -42*, Sfp PPTase inh -16% and Tau ThT inhib inconclusive.
Screening COc1ccc(CCNc2ncnc3c2c(-c2ccccc2)cn3-c2cccc(Cl)c2)cc1OC returned Tau FP inhib -6%, Tau fluor cs -10% and Tau ThT inhib -4%.
For O=C(CC1CS(=O)(=O)CC1CC(=O)Nc1ccc2c(c1)OCCO2)Nc1ccc2c(c1)OCCO2 (stereo not drawn) the results were Tau FP inhib -7%, Tau fluor cs -11%, FBPA coupling cs -6, Sfp PPTase inh 22µM* and Tau ThT inhib 6%.
COc1ccc(C(=O)/C=C2\Sc3ccccc3N2C)cc1 was read as Tau FP inhib 12%, Tau fluor cs -17%, FBPA coupling cs -27, Sfp PPTase inh 0% and Tau ThT inhib inconclusive.
For N[C@H](C(=O)O)c1nn[nH]n1 the results were Tau FP inhib -20%, Tau fluor cs -6%, FBPA coupling cs -1, Sfp PPTase inh 89µM* and Tau ThT inhib -7%.
For COc1ccc(Cl)cc1NC(=O)[C@H]1O[C@@H]2OC(C)(C)O[C@@H]2[C@H]2OC(C)(C)O[C@H]21 the results were Tau FP inhib -2%, Tau fluor cs -20% and Tau ThT inhib -3%.
`COc1ccc(OC)c(NCc2cccn2-c2nnc(N3CCCCC3)s2)c1` gave Tau FP inhib 5%, Tau fluor cs -29% and Tau ThT inhib inconclusive.
For CCOc1ccccc1NC(=O)Cn1c(=O)n(Cc2ccc(OC)cc2)c(=O)c2oc3ccccc3c21 the results were Tau FP inhib 0%, Tau fluor cs -4% and Tau ThT inhib 8%.
`CCOC(=O)C1CCCN(c2cc(NCCCO)c([N+](=O)[O-])c3nonc23)C1` (stereo not drawn) gave Tau FP inhib 3%, Tau fluor cs 13%, FBPA coupling cs -3, Sfp PPTase inh 6% and Tau ThT inhib -7%.
For COc1ccc(/C=N/NC(=S)NC2CCS(=O)(=O)C2)cc1OC (stereo not drawn) the results were Tau FP inhib 2%, Tau fluor cs -16%, FBPA coupling cs 0, Sfp PPTase inh 56µM* and Tau ThT inhib -17%.
O=C(CCCCn1c(=O)c2ccccc2n(CC(=O)Nc2ccc(F)cc2F)c1=O)NCCc1ccccc1 was read as Tau FP inhib -6%, Tau fluor cs -7% and Tau ThT inhib -1%.
Screening CCOC(=O)c1ccc(NC(=O)CCc2nc(-c3ccc(Cl)cc3)no2)cc1 returned Tau FP inhib inconclusive, Tau fluor cs -30%, FBPA coupling cs -1, Sfp PPTase inh 89µM* and Tau ThT inhib inconclusive.
Screening COc1ccc(-c2ccc(N(C)C)cc2)cc1C1C2C=CCCC2(C)C(=O)N1Cc1ccccc1 (stereo not drawn) returned FBPA coupling cs -6 and Sfp PPTase inh inconclusive.
Screening Cc1c(C(=O)Nc2ccccc2)cn2c(nc3ccccc32)c1C#N returned Tau FP inhib -16%, Tau fluor cs 0%, FBPA coupling cs 1, Sfp PPTase inh 1% and Tau ThT inhib -1%.
